EWS-Fli block = EWS/Fli-driven NR0B1 reporter inhibitors, primary screen, A673 cells, NR0B1 luciferase, luminescence, MLPCN library; viability-normalised; inhibition, % at 12.6 µM; 0.67% of 350,000 active;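 active = mean inhibition of at least 50% after viability correction, with every replicate also passing that limit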;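 also: firefly luciferase signal divided by Alamar Blue viability fluorescence both relative to DMSO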
TROY signal inh = inhibitors of TROY-driven NF-kB signaling, primary screen, Q293 LMP1-TROYcd cells, NF-kB luciferase, uHTS | Q293 LMP1-TROYcd NF-kB luciferase reporter, 4 h | inhibition, % at 10 µM | 0.98% of 360,000 active | AID 1347056, 2019;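 active = compounds whose plate-normalised and pattern-corrected inhibition of the luciferase reporter signal at the single screening dose is 50% or more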
LGR2 antag = inhibitors of bursicon-induced LGR2 CRE-luciferase signal, primary screen, cell-based, HEK293, CRE-luciferase reporter, bursicon stimulation; Drosophila bursicon receptor LGR2 (rickets); bursicon-stimulated, 4 h; inhibition, % at 9.99 µM; 0.35% of 380,000 active; AID 720647, 2013;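 active = drop in luminescence signal, shown as inhibition above about 50% in the replicate tests, limit read from the data, passing the limit was not always enough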;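 also: agonist challenge used bursicon conditioned medium at about half maximal strength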
PAX8 reporter = inhibitors of PAX8-driven TPO luciferase reporter, primary screen, RMG-I cells, single concentration; SteadyGlo, 24 h; 1.2% of 360,000 active; inhibition, % at 12.6 µM;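 active = mean replicate inhibition at least 60% with every replicate also reaching 60%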;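 also: luciferase light reporting Pax8 driven TPO promoter activity; plate controls were median of neutral control wells for no effect and mitoxantrone controls for full effect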
LMP1 NFkB inh = EBV LMP1-driven NF-kappaB luciferase reporter inhibitors, primary screen, cell-based, luminescence, single point; AID 504558, 2011; inhibition, % at 12.5 µM; 0.69% of 350,000 active; LMP1-induced NF-kappaB luciferase reporter cells; in the data active = inhibition above about 41%;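 also: 0% = neutral control wells and 100% = reference inhibitor control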
TWEAK Fn14 block = inhibitors of TWEAK-Fn14 signaling, primary screen, luciferase reporter cells, uHTS; TWEAK-stimulated Fn14 reporter cells, luciferase luminescence, 8 h; inhibition, % at 10 µM; 2% of 360,000 active; AID 1159606, 2016; in the data active = inhibition above about 50%
* = called active by the depositor; ? = inconclusive; nt = no result given; ! = not confirmed by another sample. A selection: hits, their analogues and other compounds. The true share with any hit is near 3.2%.

SMILES	EWS-Fli block	TROY signal inh	LGR2 antag	PAX8 reporter	LMP1 NFkB inh	TWEAK Fn14 block
COc1ccc(CNC(=O)[C@H](C)N2C(=O)N3CCc4c([nH]c5ccc(OC)cc45)[C@@]3(C)C2=O)cc1	-0.8	12.4	nt	nt	5.5	19.5
Oc1c(CN2CCN(c3ccccn3)CC2)cc(Cl)c2cccnc12	nt	-16.6	nt	nt	39.9	107.2*
O=C(/C=C/c1ccco1)Nc1nc(-c2ccccn2)cs1	-3.4	-26.5	21.7	-54.0	-1.2	15.0
C[C@@H]1CN([C@H](C)CO)C(=O)c2cccc(NS(=O)(=O)c3cccs3)c2O[C@@H]1CN(C)C(=O)Nc1ccc(F)cc1	-23.4	nt	-5.9	-13.9	nt	nt
CCOc1ccccc1CNc1ncnc2ccc(-c3c(C)noc3C)cc12	27.7	62.0*	3.3	2.2	16.8	82.4*
O=S(=O)(c1ccccc1F)N1CC[C@@H]2[C@@H](CO)Nc3ccc(-c4ccccc4)cc3[C@@H]21	5.3	nt	-0.9	14.8	nt	nt
O=C(C[C@H]1CC[C@@H]2[C@H](COC[C@H](O)CN2Cc2cccc(F)c2)O1)NCc1ccncc1	6.7	nt	-9.9	-21.8	nt	nt
COc1ccc(S(=O)(=O)Nc2ccc3c(c2)CC(=O)N([C@H](C)CO)C[C@H](C)[C@@H](CN(C)S(=O)(=O)c2cn(C)cn2)O3)cc1	-5.4	nt	-16.8	-4.0	nt	nt
Oc1c(Cl)cc(CN2CCCCC2)c2cccnc12	nt	18.3	nt	nt	62.9*	8.8
CN(c1ncnc(N)c1[N+](=O)[O-])C1CCCCC1	-26.6	52.2*	28.1	-49.3	38.4	81.3*
CC(C1CC1)N(Cc1ccccc1)C(=S)Nc1cccc(C(F)(F)F)c1 (stereo not drawn)	3.4	13.1	20.5	118.1*	3.8	5.6
CN(C)CCNC(=O)c1cccc(-c2cnc3c(NC=O)cc(-c4ccc(F)cc4)cn23)c1	30.5	-9.8	14.2	18.0	nt	-31.1
COc1ccccc1N(C)S(=O)(=O)c1ccc(C(=O)OCC(=O)N(C)c2ccccc2)cc1	1.1	0.8	-9.8	2.0	1.2	10.9
Oc1ccccc1-c1n[nH]c(-c2ccccc2O)n1	-47.5	-2.2	-93.4	-87.0	-3.9	76.7*
Cc1ccc2c(COC(=O)C3=COCCO3)cc(=O)oc2c1	nt	29.8	nt	nt	27.0	80.8*
Cc1ccc(S(=O)(=O)N[C@@H](Cc2ccccc2)C(=O)CCl)cc1	19.4	4.9	nt	-4.2	1.3	65.8*
CCOC(=O)c1sc(NC(=O)c2cccnc2)c(C#N)c1C	nt	-20.4	-18.6	nt	-6.0	3.5
CS(=O)(=O)N1[C@@H]2Cn3c(ccc(-c4ccccc4)c3=O)[C@H]1[C@@H](C(=O)NCC1CC1)[C@@H]2CO	-6.7	nt	3.7	8.9	nt	nt
CC(NC(=O)COC(=O)c1cccs1)c1ccccc1 (stereo not drawn)	-13.5	12.1	-9.8	-9.2	-2.5	29.6
O=C(COc1ccccc1)NC(=S)N1CCc2ccccc21	-13.9	-12.2	nt	-56.4	-13.3	-10.8
O=C(COc1ccc2c(c1)CCC2)Nc1ccccn1	-48.4	70.6*	74.0*	-162.7	-7.5	96.7*
CCOc1ccc2c(c1)C(C)=CC(C)(C)N2	-7.0	-3.7	12.1	nt	-0.9	34.5
Cc1cc(C(=O)Cn2ncc(Cl)c(Cl)c2=O)c(C)n1CC(F)(F)F	16.9	64.2*	nt	1.7	-45.1	95.5*
CCSc1nc2ccccc2n1C(=O)/C=C\c1ccc(OC)c(OC)c1	nt	35.9	nt	70.1*	67.8*	91.0*
O=C(Oc1c(Cl)cc(Cl)c2cccnc12)c1ccco1	nt	57.8*	nt	nt	37.8	86.0*
SMILES	EWS-Fli block	TROY signal inh	LGR2 antag	PAX8 reporter	LMP1 NFkB inh	TWEAK Fn14 block
CN(C)CCCNC(=O)C[C@@H]1CC[C@@H](NS(=O)(=O)c2ccc(F)cc2)[C@H](CO)O1	-6.1	nt	-8.2	-3.6	nt	nt
COc1ccc2c3c(n(C)c2c1)[C@H](CO)N(C(=O)Nc1cccc(F)c1)CC31CCN(Cc2nccs2)CC1	15.5	nt	-0.8	nt	nt	nt
CCOC(=O)c1ccc2c(c1)n(CC)c(/C=C/N(C)c1ccccc1)[n+]2CC	9.6	-4.7	3.4	-2.8	7.4	16.9
CC=Cc1ccc2n(c1=O)C[C@H]1[C@H](CO)[C@@H](C(=O)N3CCc4ccccc4C3)N[C@@H]21 (mixture of isomers)	0.3	nt	-0.2	nt	nt	nt
COc1ccc(CN(C)C[C@H]2OCCCC[C@@H](C)Oc3ccc(NC(=O)Nc4c(C)noc4C)cc3C(=O)N([C@H](C)CO)C[C@H]2C)cc1	-12.2	nt	9.4	-0.7	nt	nt
O=C(C[C@H]1CC[C@H](NC(=O)Cc2ccccn2)[C@@H](CO)O1)NCCc1ccncc1	4.6	nt	2.3	-6.7	nt	nt
COc1ccccc1NC(=S)NN=C(C)c1ccccn1	-6.3	-61.1	-2.9	42.7	?	-30.2
COc1ccc(S(=O)(=O)Nc2cccc3c2O[C@H](CN(C)S(=O)(=O)c2cn(C)cn2)[C@@H](C)CN([C@@H](C)CO)C3=O)cc1	-7.2	nt	12.2	nt	nt	nt
CC(C)CC#Cc1ccc2c(c1)O[C@H](CN(C)S(C)(=O)=O)[C@@H](C)CN([C@@H](C)CO)S2(=O)=O	1.1	nt	-17.4	-12.2	nt	nt
CCOC(=O)C(=CNc1cc(C)nn1-c1ccc(Cl)cc1)C(=O)OCC	nt	43.0	nt	33.5	12.3	1.3
Cc1ccc2nc(NC(=O)C3CCN(S(=O)(=O)c4cc([N+](=O)[O-])ccc4Cl)CC3)sc2c1	-5.1	28.6	-5.7	38.4	30.1	83.0*
O=C(CSC(=S)N1CCCC1)c1ccccc1	7.5	18.9	-16.8	nt	20.2	45.2
C[C@H]1CN([C@@H](C)CO)S(=O)(=O)c2ccc(C#CC3CC3)cc2O[C@H]1CN(C)CC1CCOCC1	7.5	nt	-1.7	nt	nt	nt
COCC(=O)N1CC2(CCN(Cc3cncnc3)CC2)c2c(n(C)c3cc(OC)ccc23)[C@H]1CO	0.0	nt	9.9	nt	nt	nt
COC(=O)[C@H]1[C@H](CO)[C@H]2Cn3c(ccc(-c4cccc(F)c4)c3=O)[C@H]2N1CC1CCCC1	5.1	nt	10.2	8.5	nt	nt
CCCC#Cc1cnc2c(c1)C(=O)N([C@@H](C)CO)C[C@H](C)[C@@H](CN(C)CCC)O2	0.8	nt	0.0	nt	nt	nt
CC(=O)c1ccc(NC(=S)NCc2ccc(Cl)cc2Cl)cc1	0.1	56.7*	6.4	14.9	-8.4	2.6
c1cc2c(cc1C1=NNC(=NC3CC3)SC1)OCCO2	78.8*	88.6*	54.9*	95.8*	84.0*	104.0*
O=C(Nc1cnn(C23CC4CC(CC(C4)C2)C3)c1)c1cnn2c(C(F)(F)F)cc(-c3ccco3)nc12	7.5	81.4*	79.0*	nt	13.0	95.7*
COc1ccc(-c2csc3ncnc(Sc4nnnn4C)c23)cc1	-3.0	28.6	?	101.5*	86.8*	56.0*
C[C@@H]1CN([C@@H](C)CO)C(=O)Cc2cc(NS(=O)(=O)c3ccc(F)cc3)ccc2O[C@@H]1CN(C)S(=O)(=O)c1cn(C)cn1	1.2	nt	17.1	-9.2	nt	nt

From PubChem BioAssay
